In PubChem BioAssay AID2241 (Broad Institute, 2010):
The whole screen tested about 21,000 compounds, of which about 110 (0.52%) were called active.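 Rule for the calls: active = most replicate scores above 10, or exactly half above 10 with mean activity above 10; inconclusive = mean activity below 10 while half the replicates exceed 10; inactive = most replicate scores below 10.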 For the sample, actives were picked, then their nearest neighbours and some compounds at random.

test: caspase activation in A1-primed MEFs – cell-based, CaspaseGlo luminescence, A1 inhibitor project, primary screen (AID 2241); details: MEF A1-2A-BIM cells, caspase-Glo luminescence, 3 h; stronger effect = higher value; percent of clofoctol signal, DMSO as zero; concentration not given here;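 note: effector caspase 3 and 7 activity cleaving a DEVD luciferin substrate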

Caspase activation, inactive:
COc1ccc(CN(C)C[C@@H]2Oc3ccc(NC(=O)NC(C)C)cc3C(=O)N([C@@H](C)CO)C[C@H]2C)cc1 -0.804%, CCN(CCCn1c(=S)[nH]c2cc3c(cc2c1=O)OCO3)c1cccc(C)c1 0.124%, COc1ccc(S(=O)(=O)Nc2ccc3c(c2)C(=O)N([C@H](C)CO)C[C@@H](C)[C@H](CN(C)C(=O)Nc2ccc4c(c2)OCO4)O3)cc1 0.103%, C[C@H](CO)N1C[C@H](C)[C@H](CN(C)Cc2ccc(-c3ccccc3)cc2)Oc2ccc(NS(=O)(=O)c3ccccc3)cc2C1=O 0.241%, O=C(CC(=O)c1ccccc1O)c1ccccc1 -2.59%, CCOC(=O)c1cn(CC)c2cc(F)c(F)cc2c1=O 0.158%, O=c1c2ccccc2nc(SCc2cccc(F)c2)n1C1CC1 -0.676%, C[C@@H]1CN([C@H](C)CO)C(=O)c2cc(NC(=O)c3ccncc3)ccc2O[C@H]1CN(C)Cc1ccc(Oc2ccccc2)cc1 -0.569%, CCN1C(=O)c2ccccc2Sc2ccc(NC(=O)N3CCc4ccccc43)cc21 -0.754%, Cc1ccc(NC2=CC(=O)NC2)cc1 1.28%, C[C@@H]1CN([C@@H](C)CO)C(=O)c2cc(NS(=O)(=O)c3ccccc3)ccc2O[C@H]1CN(C)S(=O)(=O)c1ccc(Cl)cc1 0.207%, CCCCn1c2ccccc2c2nc3ccccc3nc21 -1.06%, CCOC(=O)C1CCC(CN(Cc2ccccc2)S(=O)(=O)c2ccc(F)c(C)c2)CC1 (centres undefined) 0.544%, Cc1cc(-c2cccs2)c2c(N)c(C(=O)c3ccccc3)sc2n1 1.1%, Cc1cccc(NC(=O)c2ccc(C)c(S(=O)(=O)N3CCCC3)c2)c1 -5.91%, C[C@@H]1CN([C@@H](C)CO)C(=O)c2cc(NS(=O)(=O)c3ccccc3)ccc2O[C@H]1CN(C)CC1CCCCC1 -0.065%, CC(=C\c1ccccc1)/C(C)=N/O 0.142%, O=C(NCc1ccccc1Cl)C1=CSCCO1 -0.087%, O=C(c1ccccc1)C(CC(=O)N1CCOCC1)c1ccccc1 (centres undefined) 0.00844%, CC(C)CC1NC(=O)N(c2ccccc2)C1=O (centres undefined) 0.301%, COc1ccc(S(=O)(=O)Nc2ccc3c(c2)C(=O)N([C@@H](C)CO)C[C@H](C)[C@H](CN(C)Cc2ccc(C(=O)O)cc2)O3)cc1 0.618%, COc1ccc(NC(=O)N(C)C[C@H]2Oc3ccc(NS(=O)(=O)c4cccs4)cc3C(=O)N([C@@H](C)CO)C[C@H]2C)cc1 0.747%, CN1C(=O)C(Cc2ccccc2)(Cc2ccccc2)c2ccccc21 -0.527%, c1ccc(-c2nc3ccccc3o2)cc1 -5.88%, Cc1cccc(NC(=O)C2C3CC/C=C\CCC32)c1 (centres undefined) 1.35%, O=C(O)CCCC=C(c1ccccc1)c1ccccc1 -0.527%, O=C1CCCCC1C(=O)c1ccccc1 (centres undefined) -0.0515%, O=C(CNC(=S)N(Cc1ccccc1)Cc1ccccc1F)N1CCCC1 0.68%, CC(=O)Nc1ccc(N=Cc2ccc(N3CCOCC3)cc2)cc1 -0.682%, CC1CCN(S(=O)(=O)c2ccc3nc(-c4ccccn4)cc(C(=O)NC4CCCC4)c3c2)CC1 -1.16%, Cc1ccc(S(=O)(=O)Nc2ccc3c(c2)C(=O)N([C@@H](C)CO)C[C@@H](C)[C@@H](CN(C)Cc2ccncc2)O3)cc1 0.309%, O=C(CCn1c(=S)[nH]c2cc3c(cc2c1=O)OCO3)NC1CCCC1 -1.11%, COc1cc(OC)cc(C(=O)N2CCN=C2c2ccccc2)c1 0.196%, CCCOC(=O)c1cc2ccccc2oc1=O -1.82%, O=C(CSc1nc2ccccc2o1)Nc1ccccn1 -3.01%, O=C(Nc1nccs1)C1CCCN(C(=O)c2cnn(-c3ccccc3)c2-n2cccc2)C1 (centres undefined) 0.381%, S=C(Nc1cccc(Cl)c1)NC1CCSc2ccc(Cl)cc21 (centres undefined) 1.82%, COc1cc2c(cc1OC)C1CN3CCc4cc(OC)c(OC)cc4C3CN1CC2 (centres undefined) -0.199%, Cc1noc(C)c1NC(=O)N(C)C[C@@H]1Oc2ccc(NS(C)(=O)=O)cc2C(=O)N([C@H](C)CO)C[C@@H]1C -0.083%, CCSC1=C(C#N)C(=O)NCS1 0.116%, C[C@H]1CN([C@@H](C)CO)C(=O)c2cc(NS(C)(=O)=O)ccc2O[C@@H]1CN(C)S(=O)(=O)c1ccc(Cl)cc1 -0.347%, CC(=O)N1[C@@H](c2ccc(C)cc2)SC(C)(C)[C@@H]1C(=O)O -0.0443%, C[C@H]1O[C@@H](O[C@H]2[C@@H](O)C[C@H](O[C@H]3[C@@H](O)C[C@H](O[C@H]4CC[C@]5(C)C6C[C@@H](O)[C@]7(C)[C@@H](C8=CC(=O)OC8)CC[C@]7(O)C6CC[C@@H]5C4)O[C@@H]3C)O[C@@H]2C)C[C@H](O)[C@@H]1O (some centres undefined) 0.786%, O=C(COC(=O)c1cc2ccccc2oc1=O)c1ccccc1 -0.224%, NC(=S)c1nc(-c2ccccc2)oc1N -1.84%, Cc1ccc(NC(N)=O)cc1 -0.167%, COC(=O)c1c(C)c(=O)[nH]c2ccccc12 0.776%, CCc1ccccc1NC(=O)c1ccc2snnc2c1 0.441%, CCCNC(=O)c1ccc2c(c1)N(Cc1ccc(F)cc1)CCS2 -0.988%
